Results reported in PubChem BioAssay AID1159580 (chemical genetic matrix, 2015).
Screen size: about 5,500 compounds; about 2,000 (36%) were called active. Not shown: some 18% with an inconclusive outcome. This is one part of the list. Values without a mark were called inactive. Cut-off read from the data, not from the text of the source: active = normalized growth mostly below about 0.91 (no sharp cut-off); inconclusive = no clear call, values can overlap the other calls; inactive = mostly above about 0.92.

Assay: chemical genetic growth profiling, strain panel (AID 1159580);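 note: tested at 20 µM; growth read once vehicle control cultures reached saturation at 30 °C; 1 = growth at the plate median or of vehicle wells; lower values mean less growth of the strain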
Conditions: S. cerevisiae deletion strains, growth OD

SMILES: O=C(NCCSCc1cccc(C(F)(F)F)c1)c1ccc(Cl)cc1
- normalized growth (locus YAR019C, strain CDC15, stronger effect = lower value): 0.968
- normalized growth (locus YBL105C, strain PKC1, stronger effect = lower value): 0.965
- normalized growth (locus YBR135W, strain CKS1, stronger effect = lower value): 0.953
- normalized growth (locus YBR136W, strain MEC1, stronger effect = lower value): 0.979
- normalized growth (locus YBR160W, strain CDC28, stronger effect = lower value): 0.964
- normalized growth (locus YDL017W, strain CDC7, stronger effect = lower value): 0.971
- normalized growth (locus YDL028C, strain MPS1, stronger effect = lower value): 0.947
- normalized growth (locus YDL101C, strain DUN1, stronger effect = lower value): 0.975
- normalized growth (locus YDL108W, strain KIN28, stronger effect = lower value): 0.961
- normalized growth (locus YDL132W, strain cdc53, stronger effect = lower value): 0.96
- normalized growth (locus YDL214C, strain PRR2, stronger effect = lower value): 0.891
- normalized growth (locus YDR052C, strain DBF4, stronger effect = lower value): 0.982
- normalized growth (locus YDR054C, strain cdc34, stronger effect = lower value): 0.955
- normalized growth (locus YDR226W, strain ADK1, stronger effect = lower value): 0.973
- normalized growth (locus YDR477W, strain SNF1, stronger effect = lower value): 0.894
- normalized growth (locus YER123W, strain YCK3, stronger effect = lower value): 0.851
- normalized growth (locus YER133W, strain GLC7, stronger effect = lower value): 0.916
- normalized growth (locus YFL009W, strain cdc4, stronger effect = lower value): 0.961
- normalized growth (locus YFL029C, strain CAK1, stronger effect = lower value): 0.965
- normalized growth (locus YFR003C, strain YPI1, stronger effect = lower value): 0.964
- normalized growth (locus YFR019W, strain FAB1, stronger effect = lower value): 0.964
- normalized growth (locus YFR028C, strain CDC14, stronger effect = lower value): 0.965
- normalized growth (locus YGR040W, strain KSS1, stronger effect = lower value): 0.905
- normalized growth (locus YGR052W, strain FMP48, stronger effect = lower value): 0.826
- normalized growth (locus YGR092W, strain DBF2, stronger effect = lower value): 0.733
- normalized growth (locus YHR030C, strain SLT2, stronger effect = lower value): 0.614 (active)
- normalized growth (locus YHR079C, strain IRE1, stronger effect = lower value): 0.72
- normalized growth (locus YHR082C, strain KSP1, stronger effect = lower value): 0.871
- normalized growth (locus YHR205W, strain SCH9, stronger effect = lower value): 0.738
- normalized growth (locus YIL147C, strain SLN1, stronger effect = lower value): 0.97
- normalized growth (locus YJL095W, strain BCK1, stronger effect = lower value): 0.743
- normalized growth (locus YJL128C, strain PBS2, stronger effect = lower value): 0.887
- normalized growth (locus YJL157C, strain FAR1, stronger effect = lower value): 0.918
- normalized growth (locus YJR016C, strain ILV3, stronger effect = lower value): 0.959
- normalized growth (locus YJR066W, strain TOR1 (second series), stronger effect = lower value): 0.897
- normalized growth (locus YJR066W, strain TOR1, stronger effect = lower value): 0.769
- normalized growth (locus YKL048C, strain ELM1, stronger effect = lower value): 0.963
- normalized growth (locus YKL067W, strain YNK1, stronger effect = lower value): 0.864
- normalized growth (locus YKL101W, strain HSL1, stronger effect = lower value): 0.917
- normalized growth (locus YKL193C, strain SDS22, stronger effect = lower value): 0.962
- normalized growth (locus YKL203C, strain TOR2, stronger effect = lower value): 0.988
- normalized growth (locus YLR113W, strain HOG1, stronger effect = lower value): 0.736 (active)
- normalized growth (locus YLR133W, strain CKI1, stronger effect = lower value): 0.902
- normalized growth (locus YLR403W, strain SFP1, stronger effect = lower value): 0.896
- normalized growth (locus YML070W, strain DAK1, stronger effect = lower value): 0.903
- normalized growth (locus YMR001C, strain CDC5, stronger effect = lower value): 0.963
- normalized growth (locus YMR205C, strain PFK2 (second series), stronger effect = lower value): 0.885
- normalized growth (locus YMR277W, strain FCP1, stronger effect = lower value): 0.951
- normalized growth (locus YNL006W, strain LST8, stronger effect = lower value): 0.967
- normalized growth (locus YNL020C, strain ARK1, stronger effect = lower value): 0.896
- normalized growth (locus YNL161W, strain CBK1, stronger effect = lower value): 0.973
- normalized growth (locus YNL183C, strain NPR1, stronger effect = lower value): 0.819
- normalized growth (locus YNL207W, strain RIO2, stronger effect = lower value): 0.969
- normalized growth (locus YNL222W, strain SSU72, stronger effect = lower value): 0.965
- normalized growth (locus YNL307C, strain MCK1 (second series), stronger effect = lower value): 0.86
- normalized growth (locus YOL078W, strain AVO1, stronger effect = lower value): 0.963
- normalized growth (locus YOL136C, strain PFK27, stronger effect = lower value): 0.896
- normalized growth (locus YOR061W, strain CKA2, stronger effect = lower value): 0.849
- normalized growth (locus YOR119C, strain RIO1, stronger effect = lower value): 0.916
- normalized growth (locus YOR231W, strain MKK1, stronger effect = lower value): 0.764
- normalized growth (locus YOR329C, strain SCD5, stronger effect = lower value): 0.965
- normalized growth (locus YPL031C, strain PHO85, stronger effect = lower value): 0.892
- normalized growth (locus YPL153C, strain RAD53, stronger effect = lower value): 0.892
- normalized growth (locus YPL204W, strain HRR25, stronger effect = lower value): 0.886
- normalized growth (locus YPL209C, strain IPL1, stronger effect = lower value): 0.968
- normalized growth (locus YPL256C, strain CLN2, stronger effect = lower value): 0.797 (active)
- normalized growth (locus YPR025C, strain CCL1, stronger effect = lower value): 0.957
- normalized growth (locus YPR106W, strain ISR1, stronger effect = lower value): 0.947
- normalized growth (locus YPR111W, strain DBF20, stronger effect = lower value): 0.93
- normalized growth (strain NNK1, stronger effect = lower value): 0.954
- normalized growth (strain TSCII, stronger effect = lower value): 0.959
